Measured values from ChEMBL document CHEMBL3433997, “St. Jude Leishmania screening dataset” (2016).

target: Hexose transporter 1 (Plasmodium falciparum) (UniProt O97467); assay: ST_JUDE_LEISH: Cytotoxicity at 2uM final concentration against transgenic Leishmania Mexicana promastigotes LmPfHT that are glucose transport deficient and complemented with the Plasmodium falciparum hexose transporter. Activity is measured by DNA content using SYBR green in vitro; type: functional

Structure (SMILES) | inhibition [%]
O=C(NCCCN1CCOCC1)c1cccc(Nc2nccc(Nc3ccc(Oc4ccccc4)cc3)n2)c1 | -0.18
O=C(Nc1cccc(F)c1)NC1CCN(c2ccnc3cc(Cl)ccc23)C1 (stereo unspecified) | 2.74
CC(C)Cn1c(Sc2ccc(C#N)c([N+](=O)[O-])c2)nnc1-c1ccccc1Cl | 4.02
CC[C@H](C)CNC(=O)c1ccc(-c2cccc(CN3CCC(N4CCCC4)CC3)c2)nc1 | 0.29
CN(C)c1nc2cc(-n3cnc4cc(-c5ccc(Cl)cc5)sc4c3=O)ccc2n1CCCN1CCCCC1 | 10.8
Cc1ccc(-n2ncc(C(=O)Nc3cc(Cl)cc(Cl)c3)c2C2CCNCC2)cc1C | 1.43
Cc1c(CNCCN2CCCCC2)c(C(=O)O)c(C)n1Cc1ccc(Cl)cc1 | 0.33
Cc1cccc2nc(-c3ccc(-c4ccc(NC(=O)C(C)CN5CCN(C)CC5)cc4)s3)[nH]c12 (stereo unspecified) | 3.1
CCn1ccc2c(N3CCCCS3(=O)=O)cc(C(=O)N[C@@H](Cc3ccccc3)[C@H](O)CNC3CCCCC3)cc21 | 5.66
C=CCN(C(=O)c1ccc(Cl)c([N+](=O)[O-])c1)c1nc(-c2ccccc2)cs1 | 9.45
CN1CCN(c2ccnc3ccc(NC(=O)Nc4ccccc4Br)cc23)CC1 | -0.8
COc1ccc(-c2csc(N(CCCN(C)C)C(=O)c3cc4c(C)nn(-c5ccccc5)c4s3)n2)cc1 | -0.63
O=C(N[C@@H](Cc1ccccc1)C(=O)NC1CCCc2ccccc21)c1ccc(O)c(-c2ccc(Cl)c(Cl)c2)c1 (stereo partly specified) | 0.41
O=C(Nc1ccc2c(c1)CCN2C1CCN(Cc2cccc3cc[nH]c23)C1)c1ccco1 (stereo unspecified) | -0.85
CN(Cc1ccncc1)C(Cc1ccccc1)C1CCN(Cc2ccc(O)c(Cl)c2)CC1 (stereo unspecified) | 2.51
CCC[C@@H]([C@@H](CC(C)C)C(=O)N[C@@H](CCCCNC(=O)OCc1ccccc1)C(=O)Nc1ncccn1)N(O)C=O | 21.5
COc1ccc2nccc([C@@H](O)CN3CCC(NC(=O)c4cccc(C(=O)c5ccccc5)c4)CC3)c2c1 | 0.28
CN1CCCC1CCNc1ncc2c(-c3ccc(NC(=O)Nc4cc(C(F)(F)F)ccc4F)c(F)c3)nn(C)c2n1 (stereo unspecified) | 0.21
O=c1cc(NCCCNCc2ccc(Cl)c(Cl)c2)[nH]c2cc(F)cc(F)c12 | 2.15
CN(C(=O)/C=C/c1cc(C(F)(F)F)ccc1F)C1CCN(CCCCCNC(=O)/C=C/c2ccc(Cl)c(Cl)c2)CC1 | 3.45
Cc1noc(C)c1-c1ccc2c(Nc3ccccc3C(C)(C)C)c(C(=O)NCc3cccc4ccccc34)cnc2c1 | 2.01
O=C1CN(C(=O)CCC2CCCC2)C(c2ccc(F)cc2)c2cc(F)ccc2N1 (stereo unspecified) | 3.45
CCC1CN(CCCn2c3ccccc3c3ccccc32)C(CC)CN1 (stereo unspecified) | -0.59
O=C(/C=C/c1cccc(Cl)c1)NCCCCCN1CCC(c2c[nH]c3ccccc23)CC1 | 6.67
CN(C)CCN(C)Cc1ccc(-c2ccc(NS(=O)(=O)c3cccc4cccnc34)cc2)cc1 | 9.32
COc1cc2nc(NCCCOC(C)C)n3nc(-c4ccccc4)nc3c2cc1OC | 10.4
